PubChem BioAssay (EPA / NIEHS)
The source made the active and inactive calls. The calls were made as follows: active = hit-call score of the fitted dose curve at least 0.9, where 1 is the maximum; inactive = score below 0.9.

The molecules below were run on Monokine induced gamma interferon (MIG), CXCL9 (gene 4283) (assay: BSK_SAg_MIG: BioMAP Diversity Plus: SAg Assay for Monokine induced gamma interferon (MIG) Biomarker Activity (AID 2283092)). Conditions: primary human HUVEC with PBMC; actives raise or lower the signal.
Summary of the method: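 HUVEC plus human PBMC co-culture, chemicals dosed and MIG (CXCL9) quantified by ELISA at 24 h. Bidirectional curve fitting against DMSO as negative control and baseline, so both gain and loss of signal count as activity.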
For Cc1ccc(N=Nc2c(O)ccc3ccccc23)c(C)c1, the outcome was “inactive”. In the case of Oc1ccc(Cc2ccccc2O)cc1, the outcome is reported as “inactive”. Cc1ccc(C(=O)c2ccccc2)cc1 was tested, and the outcome was “inactive”. In the case of O=P(O)(O)CCC(F)(F)C(F)(F)C(F)(F)C(F)(F)C(F)(F)C(F)(F)F, the outcome is reported as “inactive”. In the case of O=S(=O)(O)C(F)(F)C(F)(F)C(F)(F)C(F)(F)C(F)(F)C(F)(F)C(F)(F)C(F)(F)C(F)(F)C(F)(F)F, the outcome is reported as “inactive”. For OCC(F)(F)C(F)(F)C(F)(F)C(F)(F)C(F)(F)C(F)(F)C(F)(F)C(F)(F)C(F)(F)C(F)(F)C(F)(F)F, the outcome was “inactive”. With O=C1c2ccc(O)c(O)c2C(=O)c2c(O)ccc(O)c21 the outcome was “inactive”. CC(=O)Nc1ccc(O)cc1 was tested, and the outcome was “inactive”. In the case of NC(=NCCCCCCN=C(N)/N=C(\N)Nc1ccc(Cl)cc1)/N=C(\N)Nc1ccc(Cl)cc1, the AC50 is reported as 7.58 µM (active). CN(C)c1ccc(C(=C2C=CC(=[N+](C)C)C=C2)c2ccccc2)cc1 was tested, and the AC50 was 0.132 µM (active). For CN(C)CCOC(c1ccccc1)c1ccccc1, the outcome was “inactive”. For CC1=NN(c2ccccc2)C(=O)C1, the outcome was “inactive”. In the case of O=C1NS(=O)(=O)c2ccccc21, the outcome is reported as “inactive”. O=C(CCCN1CCC(O)(c2ccc(Cl)cc2)CC1)c1ccc(F)cc1 was tested, and the outcome was “inactive”. With CCC(C)c1ccccc1O (stereo unspecified) the outcome was “inactive”. In the case of CCCCCCCCCCCCCCC, the outcome is reported as “inactive”. With CC(C)(C)c1ccc(O)c(O)c1 the AC50 was 34.8 µM (active). CCCCCCCCCCCCCCCCCC[N+](C)(C)Cc1ccccc1 was tested, and the AC50 was 3.19 µM (active). For O=C(NO)c1ccccc1, the outcome was “inactive”. CCCCC(CC)C(=O)O (stereo unspecified) was tested, and the outcome was “inactive”. In the case of CCCCCCCCCCCCOS(=O)(=O)O, the outcome is reported as “inactive”.
